# Bioassay records (PubChem BioAssay)
# TWEAK-Fn14 inh: inhibitors of TWEAK-Fn14 signaling, primary screen, luciferase reporter cells, uHTS; 360,000 compounds, 2% hits; TWEAK-stimulated Fn14 reporter cells, luciferase luminescence, 8 h; inhibition, % at 10 µM; in the data active = inhibition above about 50%
# TROY NFkB inh: inhibitors of TROY-driven NF-kB signaling, primary screen, Q293 LMP1-TROYcd cells, NF-kB luciferase, uHTS; Q293 LMP1-TROYcd NF-kB luciferase reporter, 4 h; inhibition, % at 10 µM; 360,000 compounds, 0.98% hits; AID 1347056, 2019;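 active = compounds whose plate-normalised and pattern-corrected inhibition of the luciferase reporter signal at the single screening dose is 50% or more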
# HSP90 refold inh: HSP90 inhibitors, primary screen, cell lysate, luminescence; 290,000 compounds, 0.91% hits; inhibition, % at 5.6 µM; Heat shock protein HSP 90 (rabbit reticulocyte lysate; luciferase refolding); Rabbit reticulocyte lysate, luciferase refolding luminescence, 3 h;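 active = inhibition above the screen-wide mean plus 3 SD, computed separately per campaign, cut at about 16% in these data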;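 also: 0% = DMSO wells and 100% = 60 µM geldanamycin wells; inhibitors lower the luminescence because luciferase stays unfolded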
# LGR2 antag: inhibitors of bursicon-induced LGR2 CRE-luciferase signal, primary screen, cell-based, HEK293, CRE-luciferase reporter, bursicon stimulation | Drosophila bursicon receptor LGR2 (rickets) | bursicon-stimulated, 4 h | inhibition, % at 9.99 µM | 380,000 compounds, 0.35% hits | AID 720647, 2013;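 active = drop in luminescence signal, shown as inhibition above about 50% in the replicate tests, limit read from the data, passing the limit was not always enough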;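 also: agonist challenge used bursicon conditioned medium at about half maximal strength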
# * hit, by the source's call; nt = no result shown. Rows were chosen to be rich in hits. Some 2.2% of all compounds tested hit in one or more screens of this group.
SMILES,TWEAK-Fn14 inh,TROY NFkB inh,HSP90 refold inh,LGR2 antag
CCCCCc1ccc(OCCOCCn2c[n+](C)c3ccccc32)c(CCCCC)c1,89.0*,51.7*,3.6,nt
Cc1ccc(NC(=O)Cn2ncc(Cl)c(Cl)c2=O)cc1S(=O)(=O)N1CCCCC1,85.8*,84.3*,nt,6.4
C[C@@H]1CN([C@@H](C)CO)C(=O)c2cc(NC(=O)c3ccccc3)ccc2O[C@@H](C)CCCCO[C@@H]1CN(C)C(=O)C1CCCCC1,nt,nt,nt,-6.3
COc1ccc(-c2nnc(Sc3nc4ccccc4o3)c3ccccc23)cc1,74.4*,-21.5,3.1,-1.7
Cc1ccc(S(=O)(=O)N(C)C[C@@H]2OCCCC[C@H](C)Oc3ccc(NC(=O)Nc4c(C)noc4C)cc3C(=O)N([C@@H](C)CO)C[C@H]2C)cc1,nt,nt,nt,-17.2
CC1(c2ccccc2)CC(C)(C)N2C(=O)/C(=C3\SC(=S)NC3=O)c3cccc1c32 (stereo not drawn),69.8*,61.2*,0.9,9.8
O=C(c1ccco1)N1CCN(C2=NS(=O)(=O)c3ccccc32)CC1,85.7*,nt,-3.3,nt
CN1CCN(C(=O)C[C@@H]2CC[C@@H]3[C@H](COC[C@@H](O)CN3CC3CCCCC3)O2)CC1,nt,nt,nt,-2.4
O=C(CSCc1nc2ccccc2[nH]1)Nc1ccc2ccccc2c1,8.9,-5.8,-4.5,nt
O=S(=O)(N[C@@H]1CC[C@@H](CCn2cc(C3(O)CCCC3)nn2)O[C@@H]1CO)c1ccccc1,nt,nt,nt,16.0
C(=N\n1cnnc1)/c1cn(Cc2ccccc2)c2ccccc12,11.8,-3.2,1.6,-16.4
CO[C@@H]1CN(C)C(=O)c2ccc(NC(=O)c3cc(C)on3)cc2OC[C@H](C)NC[C@@H]1C,nt,nt,nt,13.4
C[C@@H]1CN([C@H](C)CO)S(=O)(=O)c2ccc(-c3cccnc3)cc2O[C@@H]1CN(C)C(=O)C1CC1,nt,nt,nt,3.0
O=c1cc(-c2c(F)c(F)c(F)c(F)c2F)oc2ccccc12,5.7,65.7*,-4.1,67.2*
O=C(/C=C\c1ccco1)Nc1nc(-c2ccc3ccccc3c2)cs1,83.3*,48.0,-0.9,54.6*
Cc1cc(C)c(S(=O)(=O)/N=C2\C=C(NS(=O)(=O)c3ccccc3)C(=O)c3ccccc32)c(C)c1,-1.2,17.7,-4.7,-5.5
CN(C)C(=O)c1cccc(-c2ccc3c(c2)[C@H]2[C@H](CCN2C(=O)c2ccccc2)[C@@H](CO)N3C)c1,nt,nt,nt,-7.7
CCNC(=O)[C@@H]1[C@@H](CO)[C@@H]2Cn3c(ccc(C4=CCCC4)c3=O)[C@H]1N2Cc1cccnc1,nt,nt,nt,-4.5
C[C@H]1CN([C@@H](C)CO)C(=O)c2cccc(NC(=O)Nc3ccc4c(c3)OCO4)c2O[C@H]1CN(C)S(=O)(=O)c1ccc(F)cc1,nt,nt,nt,7.4
COc1ccc([C@@]23Oc4cc(OC)cc(OC)c4[C@]2(O)[C@H](O)[C@H](C(=O)N(C)C)[C@H]3c2ccccc2)cc1,87.4*,33.8,nt,99.2*
CCc1ccc(-c2nc(CSCC(=O)N3CCN(c4ccccn4)CC3)c(C)o2)cc1,80.8*,61.8*,1.4,nt
C[C@@H]1CN([C@@H](C)CO)S(=O)(=O)c2ccc(C3=CCCC3)cc2O[C@@H]1CN(C)Cc1ccccc1,nt,nt,nt,6.3
O=C(OCn1ncc(Cl)c(Cl)c1=O)c1ccccc1Cl,103.9*,73.4*,-1.5,nt
CN1[C@@H]2c3ccc(-c4ccc(F)cc4)c(=O)n3C[C@H]1[C@H](CO)[C@H]2C(=O)N1CCCCC1,nt,nt,nt,-9.3
COCC(=O)N1CC2(C1)[C@H](c1ccc(-c3ccc(F)cc3)cc1)[C@@H](CO)N2C(C)=O,nt,nt,nt,10.0
SMILES,TWEAK-Fn14 inh,TROY NFkB inh,HSP90 refold inh,LGR2 antag
O=C(Nc1ccc2c(c1)OCCO2)C1CCN(S(=O)(=O)c2cccs2)CC1,35.3,29.2,3.1,nt
CC(=O)N(C)C[C@@H]1Oc2cc(C3=CCCC3)ccc2S(=O)(=O)N([C@@H](C)CO)C[C@H]1C,nt,nt,nt,-6.2
CCc1ccccc1NC(=O)N1CCCc2ccccc21,52.6*,77.5*,0.5,-9.6
O=C(O)c1cc(O)ccc1NC(=O)C(c1ccccc1)c1ccccc1,110.1*,60.6*,-1.3,4.1
Cc1cccc2sc(NC(=O)C3CCN(S(=O)(=O)c4cc([N+](=O)[O-])ccc4Cl)CC3)nc12,53.7*,6.4,2.3,-2.1
C[C@@H]1CCCCO[C@@H](CN(C)Cc2ccc(C(F)(F)F)cc2)[C@H](C)CN([C@H](C)CO)C(=O)c2cc(NC(=O)Nc3ccc(F)cc3)ccc2O1,nt,nt,nt,-25.0
COc1ccccc1/C=N/NC(=O)CSc1ccc2ccccc2n1,52.0*,48.7,1.6,-14.3
CCN1CCN(C(=O)Nc2cccc3ccccc23)CC1,7.0,55.6*,-1.6,nt
CCNC(=O)NC(=O)CSc1nnc(-c2c[nH]c3ccccc23)o1,-6.3,2.4,-3.2,11.4
CN(c1ccccc1)S(=O)(=O)c1ccc(NC(=O)c2nc(S(C)(=O)=O)ncc2Cl)cc1,93.2*,71.0*,0.0,9.8
COc1ccc(NC(=O)CN(c2ccccc2)S(=O)(=O)c2ccccc2)c(OC)c1,7.3,-9.2,4.4,-8.5
CC(=O)N(C)C[C@H]1Oc2cc(C#Cc3ccc(F)cc3)ccc2S(=O)(=O)N([C@@H](C)CO)C[C@H]1C,nt,nt,nt,-3.0
C[C@H](CO)N1C[C@H](C)[C@H](CN(C)C(=O)CCC(F)(F)F)OCCCC[C@H](C)Oc2ccc(NC(=O)CCCN(C)C)cc2C1=O,nt,nt,nt,23.9
COc1ccc(/C=N/NC(=O)c2ccoc2C)cc1COc1c(C)cccc1C,74.4*,41.1,-1.0,nt
Cc1[nH]c(-c2ccc(F)cc2)cc1C(=O)N1CCN(c2ccc(Cl)cc2)CC1,89.5*,14.6,3.9,-1.6
COc1nn(-c2ccccc2)c(=O)c(Cl)c1Cl,99.3*,73.9*,-5.0,-14.4
CCN(CC)C(=O)c1cccc(-c2csc(C(C)(O)c3cccc(F)c3)n2)c1 (stereo not drawn),53.0*,38.4,nt,20.2
O=C(C[C@H]1CC[C@@H]2[C@H](COC[C@H](O)CN2CC2CCCCC2)O1)NCc1ccc(Cl)cc1,nt,nt,nt,18.6
COc1cc(/C=N/Nc2nc(C)nc3c2cnn3-c2ccccc2)ccc1O,64.0*,44.3,-0.2,58.3*
CC(C)NC(=O)N1[C@@H](C#N)[C@H](c2ccc(C#CC3CCCC3)cc2)[C@@H]1CO,nt,nt,nt,4.5
CC(CC1C(C#N)=C(N)SC(N)=C1C#N)c1ccccc1 (stereo not drawn),-1.7,50.4*,3.7,nt
CC(=O)Oc1cc2cccc(OC(C)=O)c(=O)c2c(OC(C)=O)c1OC(C)=O,84.5*,34.5,0.1,nt
Cc1cc(NC(=O)CSc2cn(CCNC(=O)c3ccc(Cl)cc3)c3ccccc23)no1,66.9*,70.7*,7.9,9.7
CCC(=O)NC[C@@H]1[C@H](c2ccccc2)[C@H](CO)N1C(=O)C1CC1,nt,nt,nt,14.9
O=C(Nc1ccc(S(=O)(=O)N2CCc3ccccc32)cc1)c1ccc2c(c1)OCO2,58.0*,1.5,0.0,nt
Cc1noc(C)c1S(=O)(=O)Nc1cccc2c1O[C@H](CN(C)Cc1ccncc1)[C@H](C)CN([C@@H](C)CO)C2=O,nt,nt,nt,-11.7
CCN(CC)c1ccc(/C=N/NC(=O)c2cccc(S(=O)(=O)N3CCOCC3)c2)cc1,15.5,5.6,-3.8,15.0
C[C@@H]1CCCCO[C@H](CN(C)S(=O)(=O)c2ccc(F)cc2)[C@@H](C)CN([C@H](C)CO)C(=O)c2cc(NC(=O)C3CCCCC3)ccc2O1,nt,nt,nt,-13.3
